Experimental findings from ChEMBL document CHEMBL4513216, “Probing the Open Global Health Chemical Diversity Library for Multistage-Active Starting Points for Next-Generation Antimalarials” (ACS Infect Dis, 2020) are described below.

The campaign covered roughly 68,000 compounds. About 2,700 (4%) showed an effect of 50% or more. The sample as a whole holds a higher share of strong results than the screen did.

This experiment has as its system Plasmodium berghei. In words: Screen against P. berghei liver stage (PbLuc), transformed with Luciferase, at 2uM. It counts as functional, HepG2. To be noted: tested at 2 uM.
Take `COCc1ncc(-c2nccn2CCN(C)C)cn1`: the INHIBITION is recorded as -24.39%. On to `Cc1ccc(S(=O)(=O)NC(=O)CCc2ccccc2)cc1N(C)C`, for which the INHIBITION was 0.01%.

For the compound `O=C(CN1CCC(c2cccc(F)c2)C1)NCC(F)(F)F` (centres undefined), the INHIBITION is 20.28%. Take `O=C(C1CCC1)N1CCCC(c2ccnc(Nc3cnccn3)n2)C1` (centres undefined): the INHIBITION is 57.82%.

As for `Cc1cc(C)c2c(N(C)CC3CCOC3)ncnc2n1` (centres undefined), the INHIBITION is recorded as 27.73%. Turning to `Cc1cc(CN2CCc3nc(-c4ccncc4)nc(O)c3CC2)c(C)s1`, the INHIBITION is 17.72%. For `CCCn1cnc2c1CN(S(=O)(=O)Cc1ccccc1)[C@H](C(=O)OC)C2`, the INHIBITION was 60.6%. With `CCCc1nc(CNc2ccc(F)c(F)c2)no1`, the INHIBITION turned out to be -48.48%. The same measure for `CC(C)C(=O)NC1COC2(CCN(C(=O)c3ccc[nH]3)CC2)C1` (centres undefined): 25.46%. As for `Cc1ccc(-c2cc(N)c(=O)n(C(C)C(=O)NCC3CCCCC3)n2)s1` (centres undefined), the figure is -1.07%.

Consider `CC(C)c1nnc2n1CC(CNC/C=C/c1ccccc1)CC2` (centres undefined), for which the INHIBITION was found to be 4.8%. As for `CN(C)c1nccc(N(C)Cc2ncnn2C)n1`, the figure is 65.42%; as for `CCC1CN(C)c2ccccc2CN1C(=O)c1c[nH]c(=O)cc1C` (centres undefined), 42.8%. On to `O=C(Nc1nccs1)N(CCO)Cc1ccsc1`, for which the INHIBITION was determined as -14.3%. For `N[C@H]1CN(C(=O)Cc2ccc(CO)cc2)C[C@@H]1C1CC1`, the INHIBITION is reported as 39.97%. On to `Cc1cnc(CN(C)Cc2cccc(OC(F)(F)F)c2)cn1`, for which the INHIBITION was 8.59%.

`COCCN1CCc2ccc(=O)n(Cc3csc(C)n3)c2CC1`: the INHIBITION is -80.01%. Take `O=C(NC1CCCC1)c1ccc(C2CCCNC2)nc1` (centres undefined): the INHIBITION worked out at 12%.

For `CS(=O)(=O)c1cccc(S(=O)(=O)NC(=O)CCC2CCCCC2)c1`, the INHIBITION stood at -10.29%. Turning to `O=C(CCCc1nnc(-c2ccccc2)o1)N1CCN(C2CC2)CC1`, the INHIBITION is reported as 21.64%.

As for `CCC[C@H]1CN(S(=O)(=O)c2ccc(-c3c(C)noc3C)s2)C[C@@H]1N`, the INHIBITION is reported as 29.53%. `Cn1c(CCNC(=O)Nc2cn[nH]c2)nc2ccc(F)cc21`: the INHIBITION was 55.36%. As to `CC(CNC(=O)N1CCC(CO)CC1)Cc1cccs1` (centres undefined), the INHIBITION was determined as 21.24%. As for `CC(C)C(=O)NCCNC(=O)C12CCC(=O)N1c1cc(Cl)ccc1S2` (centres undefined), the figure is 79.21%. Consider `CC(=O)N1Cc2ccccc2C[C@H]1C(=O)N(C)CCc1ccccn1`, for which the INHIBITION is given as 8.73%. As for `Cn1cc(C(=O)CC2CCCN2C(=O)c2cccc3ncccc23)cn1` (centres undefined), the figure is 51.19%; as for `CCN(CC)c1nc2sc(C(=O)NCC(=O)OC)cc2s1`, 5.1%; as for `CN1CC(=O)N(c2cccc(F)c2)CC12CCN(S(=O)(=O)C1CC1)C2` (centres undefined), -12.36%. For the compound `O=C1Nc2ccccc2C12CCN(Cc1nccs1)CC2`, the INHIBITION was 21.61%. As for `Cc1cc(NCC2CCCO2)cc(=O)n1C` (centres undefined), the INHIBITION was -0.15%. The same measure for `CCn1ncc(CN2CCc3c(nc(-c4cccnc4)[nH]c3=O)C2)c1C`: 54.82%. Turning to `CCN(CCn1cccn1)Cc1nc(-c2cccs2)oc1C`, the INHIBITION amounted to -9.1%. Take `CCOCCN1CCN(C=C2NN=C(c3occc3C)O2)CC1CC` (centres undefined): the INHIBITION was found to be 24.82%.

On to `CCNC(=O)N1CCC(NC(=O)NCCc2cc(F)cc(F)c2)C1` (centres undefined), for which the INHIBITION came out at 24.82%. Regarding `COCCN(CCOC)c1ncc(C#N)cc1Cl`, the INHIBITION is recorded as 1.42%. As for `O=C(NCC(O)(c1cccs1)C1CC1)NC1CCCCC1` (centres undefined), the figure is -11.54%; as for `CC(C)c1nc(C(=O)N2C[C@H](C(C)C)[C@@H](N)C2)cs1`, 58.69%; as for `CCC(CC)NC(=O)c1ccc2nnc(C3CCN(C(C)=O)C3)n2c1` (centres undefined), 30.75%.

As for `CNC(=O)CN1CCOCC2(CCCN(Cc3ccc(F)cc3)C2)C1` (centres undefined), the INHIBITION is 34.24%.

For `CC(C)(C)c1nc(CN2CCN(C(=O)c3cnccn3)CC2)cs1`, the INHIBITION is reported as 8.5%.

Consider `NC(=O)c1cc(-c2cccc(C(=O)O)c2)cs1`, for which the INHIBITION turned out to be 67.28%. With `CSC1(CNC(=O)N(C)Cc2ccc(C)s2)CCOCC1`, the INHIBITION came to -18.99%. As for `O=C(Nc1cccnc1-n1cc(Cl)cn1)C1CC1`, the INHIBITION is reported as -43.89%. `COCCC(=O)N1CCC2(COCc3cnc(-c4ccccc4)nc32)C1` (centres undefined): the INHIBITION is recorded as 50.32%. Turning to `Cc1cc(C(=O)N2CCN(C(=O)CC(C)C)[C@@H]3CS(=O)(=O)C[C@@H]32)no1`, the INHIBITION is -57.02%.

Consider `CCS(=O)(=O)N1CCOC2(CCCN(c3ccccn3)C2)C1` (centres undefined), for which the INHIBITION is reported as 29.45%.

Take `COc1cccc(-c2ccc3nc(C4CCN(C(C)=O)CC4)nn3c2)c1`: the INHIBITION was -3.4%. The same measure for `CC(=O)N1CCC2(CC1)CN(C(=O)c1cccc3[nH]ccc13)CCO2`: 37.41%; for `O=C(Nc1ccc(N2CCCCC2)nc1)N1CCc2sccc2C1`: -4.09%. On to `CC1CN(Cc2nc(Cc3ccccc3F)no2)CCN1C` (centres undefined), for which the INHIBITION was found to be 17.25%.

With `Cc1cc(NCc2cc(C)oc2C(F)(F)F)n2nc(C)cc2n1`, the INHIBITION was determined as 51.77%. `CN(C)C(=O)c1cnc2n1CCN(Cc1ccsc1)C2`: the INHIBITION came out at 54.89%. For the compound `Cc1nnc(N2CCOC(Cn3cccn3)C2)c(C#N)c1C` (centres undefined), the INHIBITION worked out at 8.7%.

For `Cc1noc(C)c1CN1CC[C@H]2OCC[C@@]2(C(=O)NC2CCCC2)C1`, the INHIBITION is listed as -6.61%.

As to `O=C(O)c1ncccc1OCC(F)(F)F`, the INHIBITION turned out to be 55.73%.

Consider `Cn1nc(C2CCNCC2)c2c(C(=O)NC3CC3)cc(C3CC3)nc21`, for which the INHIBITION is listed as 40.28%. With `O=C(CCCn1cncn1)N1CCCC1c1noc(C2CC2)n1` (centres undefined), the INHIBITION turned out to be 8.65%. Take `O=C(CCc1nccs1)N1CCN(c2ccccc2F)CC1`: the INHIBITION is on record as 44.12%.

For `CN(Cc1cnn(C)c1)C(=O)C1COc2ccccc2C1` (centres undefined), the INHIBITION came to -11.77%. `COc1cc(C(C)NCc2ncccc2C)ccc1SC(F)F` (centres undefined): the INHIBITION was -48.24%. As to `COc1cccc(C(=O)N2CCCC(CNS(C)(=O)=O)C2)c1` (centres undefined), the INHIBITION was 2.74%.

In the case of `O=C(c1ccc(NC2CC2)nc1)N1CCCC(n2cccn2)C1` (centres undefined), the INHIBITION is 54.85%. As for `CC(Cn1cccn1)NCc1csc(Cc2ccccc2)n1` (centres undefined), the figure is -44.51%. `CCc1nc(CN2CCN(C(=O)CCc3ccccc3)CC2)cs1`: the INHIBITION was found to be 36.32%.

In the case of `CC(C)c1nnc2n1CCN(Cc1nc(-c3ccoc3)no1)C2`, the INHIBITION is 7.01%. As for `COc1ccc(-c2ccc(C3CNCCO3)nc2)cc1` (centres undefined), the figure is 84.26%; as for `COCCNC(=O)C1CN(Cc2ccncc2)Cc2ccnn2C1` (centres undefined), -15.71%. As for `CNC(=O)C(C)(C)NC(=O)c1cc(COc2cccc(C(C)=O)c2)[nH]n1`, the INHIBITION is -8.74%.

As to `CC(=O)N1CCC2(CCCN(S(=O)(=O)c3ccc(F)cc3)C2)C1` (centres undefined), the INHIBITION was -8.04%. Take `Cc1cc(C)n(CC2CCCCN2CC(=O)NC2CCOCC2)n1` (centres undefined): the INHIBITION was 27.5%. Turning to `Cc1occc1C(=O)N1CCC2(CCC(=O)N(CC(N)=O)C2)CC1`, the INHIBITION was -26.32%.

For `COC(=O)c1ccc(/C=C/c2ncc(C(=O)O)s2)cc1`, the INHIBITION is -39.34%. The same measure for `Cc1n[nH]c(C2CN(C(=O)CCc3cscn3)CCO2)n1` (centres undefined): -4.43%. For `CCCN1CCN(C(=O)c2ccc3ccccc3n2)[C@H]2CS(=O)(=O)C[C@H]21`, the INHIBITION is on record as 57.21%. `CCN(CC)CCNC(=O)c1nn(CC)cc1Cl`: the INHIBITION worked out at 54.07%.

As to `O=C(CCc1ccc(O)cc1)N1CCC(Cc2ccc(CO)cc2)C1` (centres undefined), the INHIBITION was 11.28%.

As for `COC(C)C(=O)NS(=O)(=O)c1cccc2cc(C)cnc12` (centres undefined), the INHIBITION is 73.31%. The same measure for `Cc1cc(NS(=O)(=O)c2cccs2)ccc1-n1cccc1C(=O)O`: 50.17%; for `Cc1cc(N(C)C)nc(C2COCCN2Cc2csc(C)n2)n1` (centres undefined): -27.45%; for `Cc1cc(C[C@@H]2COC[C@H]2NCc2ccccc2C(F)(F)F)on1`: 32.31%.

With `O=C1NCC(C(=O)Nc2ncc(Cc3ccc(F)cc3)s2)N1` (centres undefined), the INHIBITION worked out at 21.39%. Consider `Cn1cccc1C(=O)N1CC[C@H]2[C@H]1CCN2CC1CC1`, for which the INHIBITION is -0.23%. As for `Cc1cc(C)c(Cn2cncn2)cc1CN1CC[C@H](CO)[C@@H](O)C1`, the figure is -64.63%. For `O=c1[nH]c2nc(N3CCCC3)ncc2c(=O)n1-c1cccc(F)c1`, the INHIBITION was 22.51%.

With `Cc1cc(C)c(OCC(=O)NS(=O)(=O)c2c(C)noc2C)c(C)c1`, the INHIBITION is recorded as 5.72%. `Cc1nc2cc(O)nn2c(C)c1CCC(=O)NCCCC(C)C`: the INHIBITION is listed as 37.68%.

For the compound `Cc1noc(C)c1CN1CCOC2(CCCN(c3nncs3)C2)C1` (centres undefined), the INHIBITION is on record as 31.96%. Take `CN1CCN(Cc2nnc(C3CCN(C4CCCCC4)CC3)n2C)CC1`: the INHIBITION was 26.81%. Take `Cc1ccc(S(=O)(=O)NC(=O)CCC(F)(F)F)cc1N(C)C`: the INHIBITION is recorded as 3.39%.

On to `COCC1Cn2nnc(-c3cnn(C)c3)c2CN1Cc1ccsc1` (centres undefined), for which the INHIBITION was 33.14%.

Regarding `Cc1nc(CN2C[C@@H]3CCCO[C@@H]3[C@H](N(C)C(C)C)C2)cs1`, the INHIBITION worked out at -20.01%. `O=C(O)c1cc(-c2ccoc2)cc(S(=O)(=O)N2CCSCC2)c1`: the INHIBITION is on record as 7.09%. Consider `Cc1nc2c(c(N(C)C)n1)CCN(C(=O)c1sccc1S(N)(=O)=O)C2`, for which the INHIBITION is on record as -22.79%. As to `COCc1cccc(NC(=O)NCCCN(C)S(C)(=O)=O)c1`, the INHIBITION is listed as 30.98%. With `O=C(NCc1ccco1)C1CCCN1Cc1nc(-c2ccco2)no1` (centres undefined), the INHIBITION is -43.47%. As for `O=C(Nc1cc(F)ccc1OCC1CCCO1)N1CCSCC1` (centres undefined), the figure is 9.23%; as for `CCC[C@@H]1CN(C(=O)Cc2sc(C)nc2C)C[C@H]1C(=O)O`, 53.55%. Regarding `COC1CN(C(=O)OCC(C)C)CCC(=O)N(C)c2ccccc21` (centres undefined), the INHIBITION is -16.76%. As to `Cc1cccc2cc(CO)c(N3Cc4cnc(C(C)(C)C)nc4C3)nc12`, the INHIBITION is on record as 30.89%.

Regarding `COc1cccc(-c2noc(C3CCN(Cc4ccccc4F)C3)n2)c1` (centres undefined), the INHIBITION was 35.56%. For the compound `CC(C)N(CCCNC(=O)C1CCOCC1)S(C)(=O)=O`, the INHIBITION is listed as 18.14%. On to `CC(=O)c1cccc(NC(=O)Cn2cnc(-c3ccccc3)cc2=O)c1`, for which the INHIBITION was found to be 3.11%. As for `Cc1ccc(-c2nnc(CNCCn3cccn3)o2)cc1`, the INHIBITION worked out at -9.22%.

As to `Cn1ccc(C(=O)NC2CCC23CCN(C(=O)c2cnccn2)CC3)c1` (centres undefined), the INHIBITION came to -3.25%.
